Most compounds without a hit are left out; they make up all but 7.3% or so of the library.
NPC1 promoter act: qHTS Assay for NPC1 Promoter Activators | Huh7 NPC1 promoter luciferase reporter, 24 h | Potency, µM (series often up to 9.22 µM), usual class: activators | 320,000 compounds, 2.4% hits | AID 485313, 2010; note: nearly all actives have a fitted effect of over 60% in size
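Huh7 cells stably carrying NPC1 promoter–luciferase, plated in Opti-MEM with 10% FBS for 2 h, were exposed to compound in DMSO for 24 h at 37 °C; luciferase reagent was added for 10 min and luminescence read.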
KinaseGlo FLuc: Counterscreen for Luciferase (Kinase-Glo TM) Inhibition. Luciferin 4-monooxygenase (Photuris pensylvanica), Q27757. Kinase-Glo luciferase, ATP luminescence, 8 min. Potency, µM (doses to about 38.3 µM), usual class: inhibitors. 200,000 compounds, 0.28% hits. AID 1379, 2008; note: nearly all actives have a fitted effect of over 60% in size
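Substrate mix (final 50 mM imidazole pH 7.2, 50 mM KCl, 7 mM MgCl2, 10 uM ATP, 0.01% Tween 20, 0.05% BSA) plus pin-tool compound, then Kinase-Glo detection mix; 8 min ambient, luminescence read.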
ELG1 genotoxic: qHTS screen for small molecules that induce genotoxicity in human embryonic kidney (HEK293T) cells expressing luciferase-tagged ELG1; AID 504466, 2011; 330,000 compounds, 1.3% hits; Potency, µM (series often up to 46 µM), usual class: activators; HEK293T ELG1-luciferase reporter, luminescence, 16 h; note: nearly all actives have a fitted effect of over 60% in size
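Reporter readout depends on ELG1 protein level, which increases with genetic stress. After 16 hr compound exposure at 37 °C, luciferase activity was quantified using ONE-Glo.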
FLuc counter: qHTS profiling assay for firefly luciferase inhibitor/activator using purifed enzyme and Km concentrations of substrates (counterscreen for miR-21 project); Luciferin 4-monooxygenase (Photinus pyralis), P08659; purified FLuc, Km substrates, luminescence inhibition; Potency, µM (series often up to 57.5 µM), most hits filed as inhibitors; 360,000 compounds, 6.9% hits; AID 588342, 2011; note: nearly all actives have a fitted effect of over 55% in size
Target sequence (P08659 whole entry, looked up): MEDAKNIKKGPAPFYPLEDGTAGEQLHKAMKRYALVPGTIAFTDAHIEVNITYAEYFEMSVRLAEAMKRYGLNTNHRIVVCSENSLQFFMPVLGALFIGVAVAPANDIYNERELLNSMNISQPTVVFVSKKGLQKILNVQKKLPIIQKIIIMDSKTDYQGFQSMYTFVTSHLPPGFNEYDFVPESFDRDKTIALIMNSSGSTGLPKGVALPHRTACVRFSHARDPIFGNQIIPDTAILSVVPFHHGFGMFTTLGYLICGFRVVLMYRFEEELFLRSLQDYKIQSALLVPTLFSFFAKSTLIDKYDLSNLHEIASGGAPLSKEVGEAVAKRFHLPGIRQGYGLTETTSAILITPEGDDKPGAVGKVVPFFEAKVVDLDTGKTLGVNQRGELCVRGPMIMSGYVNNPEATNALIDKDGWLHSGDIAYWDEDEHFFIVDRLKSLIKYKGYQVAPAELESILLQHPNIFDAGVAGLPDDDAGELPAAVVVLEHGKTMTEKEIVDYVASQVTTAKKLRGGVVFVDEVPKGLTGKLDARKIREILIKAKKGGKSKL
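Purified P. pyralis luciferase, 10 nM final, with Km-level 10 uM D-luciferin and 10 uM ATP in 50 mM Tris acetate pH 7.5, 10 mM Mg acetate, 0.01% Tween-20, 0.05% BSA; 6-point qHTS titration about 60 µM downward; luminescence read.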
Rab9 promoter act: qHTS Assay for Rab9 Promoter Activators | Huh7 Rab9 promoter-luciferase reporter, luminescence, 24 h | Potency, µM (highest dose often 9.22 µM), usual class: activators | 320,000 compounds, 2.8% hits; note: nearly all actives have a fitted effect of over 60% in size
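Huh7 reporter line, Rab9 promoter upstream of luciferase. Compound exposure 24 h at 37 °C in reduced-serum medium with 10% FBS. Read-out: luminescence.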
SMN2 splice enh: qHTS Assay for Enhancers of SMN2 Splice Variant Expression | HEK293 SMN2-luciferase splicing reporter, luminescence, 30-36 h | Potency, µM (top dose mostly 46.1 µM), hits mostly activators | 210,000 compounds, 2.8% hits | AID 1458, 2008; note: nearly all actives have a fitted effect of over 55% in size
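HEK293 cells carry an SMN2 […]–luciferase reporter in which exon 7 inclusion puts luciferase in frame. Cells were plated 10-12 h before compound addition, then incubated 30-36 h at 37C. ONE-Glo luminescence was read; sodium butyrate at 4.5 mM final served as control.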
A number is an active result; - = inactive; ? = inconclusive; . = no result given; [ ] = another dose, or the depositor's remark. Calls come from the whole dose curve; as a rule, active = well fitted curve in the direction sought with a large enough effect; inconclusive = small, poorly fitted or top-dose-only effect, or another doubt; inactive = no such curve, though single readings can be large; an effect the other way counts as inactive or inconclusive.

SMILES | NPC1 promoter act | KinaseGlo FLuc | ELG1 genotoxic | FLuc counter | Rab9 promoter act | SMN2 splice enh
O=C(CN1CCN(C/C=C/c2ccccc2)CC1)Nc1ccccc1C(=O)NC1CC1 | - | . | - | - | - | .
CCC1(NC(C)=O)CC2CC1CC2NC(C)=O (stereo unspecified) | - | - | - | - | - | -
CN1[C@H](CC(=O)c2ccccc2)CCC[C@H]1C[C@@H](O)c1ccccc1 | . | - | . | . | . | .
Cc1cc2c(C)nc(-c3ccccc3)nc2o1 | ? | - | 16µM | 19µM | ? | 28µM
O=C(NCc1cccs1)c1cc(-c2ccc(O)cc2)on1 | ? | . | ? | ? | 3.55µM | .
CCOc1ccc(NC(=O)c2ccc3c(c2)c(C)c(C)n3Cc2ccc(F)cc2)cc1 | . | . | . | - | . | .
Cc1cccc(C(=O)Oc2ccc3ccc(O)cc3c2)c1 | - | . | - | 24µM | - | .
COc1ccccc1Nc1nc(C2(C)CCC(=O)O2)cs1 (stereo unspecified) | - | - | - | 15µM | - | -
CCn1c(/N=C/c2ccc(OC)cc2O)nc2ccccc21 | - | . | - | 0.95µM | - | .
CCSc1nsc(NC(=O)Nc2cccc(OC)c2)n1 | - | . | - | 21µM | - | .
CCn1c(C(=O)NCc2ccc(F)cc2)cc2oc3ccccc3c21 | . | . | . | - | . | ?
O=C(Nc1ccc(N=Nc2ccccc2)cc1)c1ccccc1Cl | 1.8µM | - | ? | 3.8µM | 2.5µM | 11µM
N#Cc1ccccc1CSc1nnc(-c2ccccc2)o1 | . | . | . | 3.79µM | . | 11.2µM
CCOC(=O)c1cnn(Cc2ccccc2)c1N | - | - | - | - | - | -
COc1ccc(C(=O)c2ccc(CC(=O)O)s2)cc1 | - | - | - | 12µM | - | -
O=C(Nc1ccc(N2CCOCC2)c(Cl)c1)c1ccc(-n2cnnc2)cc1Cl | - | . | - | - | - | .
Cc1ccc(-n2ncc3c(N(CCO)Cc4ccccc4)ncnc32)cc1 | . | . | . | 10.7µM | . | .
COc1cc(/C=N/NC(=O)c2[nH]nc3c2CCc2ccccc2-3)ccc1O | - | - | - | 27µM | - | -
CCOc1ccc(Nc2c3ccccc3nc3ccccc23)cc1 | - | . | - | - | - | .
COCCN1C(=O)/C(=C/c2ccc(OCc3ccc(C(=O)O)cc3)c(OC)c2)SC1=Nc1ccccc1 | - | - | - | - | - | -
Cn1c(N=NC(=O)c2ccccc2)c(O)c2ccccc21 | 0.71µM | - | ? | 0.85µM | 0.56µM | 1.3µM
CCOc1ccc(NC(=O)c2sc3nc4c(cc3c2N)CCCCCC4)cc1 | . | . | . | - | . | -
COc1ccc(C(=O)OCC(=O)c2ccc[nH]2)cc1 | ? | . | ? | 27µM | ? | .
CCCN=Cc1sc2ccc(OCC)cc2c1O | ? | - | 23µM | 12µM | 3.2µM | -
O=C(/C=N\O)NCCCNCc1ccccc1 | - | - | - | - | - | ?
SMILES | NPC1 promoter act | KinaseGlo FLuc | ELG1 genotoxic | FLuc counter | Rab9 promoter act | SMN2 splice enh
CCCCNC(=S)Nc1ccc2cn[nH]c2c1 | - | - | - | - | - | -
COc1cc(NC(=O)C(C)N2CCN(C(=O)C3CC3)CC2)cc(OC)c1 (stereo unspecified) | - | . | - | - | - | .
O=C(NCNC(=O)c1ccccc1)c1ccccc1 | - | - | - | - | - | -
Cc1ccc(NC(=O)c2nc(S(=O)(=O)Cc3ccccc3C)ncc2Cl)cc1C | - | . | - | 10.7µM | - | .
O=C(OC1CCCCC1=O)c1cccc(S(=O)(=O)N2CCCCC2)c1 (stereo unspecified) | - | . | - | - | - | .
COCCNC(=O)Cn1cnc([N+](=O)[O-])n1 | - | - | - | - | - | -
Cc1cc2sc(NC(=O)c3ccco3)nc2cc1Cl | 1.41µM | . | ? | 1.35µM | 1.12µM | .
O=C(COc1ccc(Cl)cc1Cl)NNC(=S)NCc1ccco1 | - | - | - | ? | - | .
O=C(NCCc1c[nH]c2ccccc12)c1ccc(F)cc1F | ? | . | ? | 12µM | ? | .
Nc1c2c(nn1-c1ccc(C(=O)O)cc1)CNC2 | - | . | - | - | - | .
CCCc1nn(C)c(C(=O)Nc2cccc(Cl)c2)c1Cl | - | - | ? | 21µM | ? | -
CS(=O)(=O)c1ccc(-c2cccc(NC(=O)COc3ccc(Cl)cc3)c2)nn1 | - | . | - | - | - | .
Cc1ccccc1-c1nnc(-c2ccc(Cl)cc2)o1 | ? | - | 16µM | 6.7µM | 4µM | .
N#CC/C(N)=N/NC(=O)CCCNc1ncc(C(F)(F)F)cc1Cl | - | - | - | - | ? | 16µM
N/C(=N\OC(=O)c1ccccc1F)c1cccc([N+](=O)[O-])c1 | 2.8µM | . | ? | 3.4µM | 2.8µM | .
Cc1cc(C)n2ncc(/C(N)=N/OC(=O)Nc3ccc(Cl)cc3)c2n1 | - | . | - | ? | - | .
COc1ccc(C2CC(c3ccc(C)o3)=NN2C(C)=O)cc1 (stereo unspecified) | ? | - | ? | ? | ? | 13µM
CCOC(=O)/C(C#N)=C/c1c[nH]c2ccccc12 | - | - | - | 19µM | - | -
Cc1ccc(-n2nnnc2SC(C)C(=O)Nc2ccc(Cl)cn2)cc1 (stereo unspecified) | - | - | - | - | - | -
O=[N+]([O-])c1ccc(N=NNc2ccccc2)cc1 | - | - | - | ? | ? | 16µM
Cc1cc2nc3c(=O)n(CCc4ccccc4)c(=O)[nH]c3nc2cc1N | - | . | - | - | - | .
COc1ccc(-c2cn(Cc3cccc(OC)c3)nn2)cc1 | - | . | - | ? | - | .
CCOC(=O)C1CSC(Cc2ccc(OCc3ccc([N+](=O)[O-])cc3)cc2)N1 (stereo unspecified) | . | - | . | . | . | 13µM
C=CCn1cccc(C(=O)Nc2ccc(OC)c(Cl)c2)c1=O | ? | . | - | 19µM | ? | .
Cc1ccc(C(=O)C2CCNCC2)cc1 | - | - | - | - | - | -
CC(Sc1nnc(CNC(=O)c2ccco2)n1C)C(=O)Nc1nccs1 (stereo unspecified) | - | . | - | - | - | .
Cn1c(=O)cc(-c2ccccc2)c2ccccc21 | - | - | - | - | - | -
COc1cccc(/C=C2\SC(=O)N(CCC(=O)NCCCn3ccnc3)C2=O)c1 | - | . | -[9.26 µM] | ? | - | .
Cc1ccc(S(=O)(=O)N2CCOCC2)cc1NC(=O)COC(=O)CCOc1ccc(C(C)(C)C)cc1 | - | . | - | 3.79µM | - | .
